NPC1 prom act: activators of NPC1 promoter. Huh7 NPC1 promoter luciferase reporter, 24 h. Potency, µM (doses to about 9.22 µM), without a hit: at the highest dose activation, most hits filed as activators. AID 485313. 320,000 compounds, 2.4% hits; further: % of control where 0% means no effect; nearly all actives have a fitted effect of over 60% in size
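Cells: Huh7 expressing luciferase under the NPC1 promoter, 1500/well. Seeded 2 h, compound added, incubated 24 h at 37 °C. Luciferase reagent, 10 min ambient, then luminescence.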
Rab9 promoter act: Rab9 promoter activation. 320,000 compounds, 2.8% hits. Huh7 Rab9 promoter-luciferase reporter, luminescence, 24 h. Potency, µM (titrated, usually from 9.22 µM), inactives show at the highest dose activation, negative = inhibition, most hits filed as activators; further: % of control where 0% means no effect; nearly all actives have a fitted effect of over 60% in size
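Cell-based reporter: Huh7 stable for Rab9 promoter-driven luciferase, plated in reduced-serum medium with 10% FBS at 1500 cells/well, compound-treated 24 h at 37 °C, luminescence read after 10 min reagent.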
SMN2 splice enh: enhancers of SMN2 splice variant expression; HEK293 SMN2-luciferase splicing reporter, luminescence, 30-36 h; Potency, µM (highest dose often 46.1 µM), without a hit: top-dose activity change, positive = activation, actives largely listed as activators; AID 1458; 210,000 compounds, 2.8% hits; further: % of control where 0% means no effect; nearly all actives have a fitted effect of over 55% in size
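qHTS luciferase splicing reporter: luminescence rises when SMN2 exon 7 is included in transfected HEK293 cells. Compound exposure lasted 30-36 h at 37C, with 4.5 mM final sodium butyrate as control, followed by a ONE-Glo read.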
ELG1 DNA repair: ELG1-dependent DNA repair inhibition; HEK293T ELG1-luciferase reporter, luminescence, 16 h; DNA damage induced by 5-fluorouridine; Potency, µM (highest dose often 46.1 µM), inactives show at the top dose activity change, negative = inhibition, most hits filed as inhibitors; 330,000 compounds, 2.3% hits; AID 504467; further: on the % scale 0 is the no-effect control and ±100 the full control effect; nearly all actives have a fitted effect of over 55% in size
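HEK293T cells expressing luciferase-tagged ELG1 (2,000/well) received 5-Fluorouridine plus compound or DMSO for 16 hr at 37 °C. Luciferase was read by ONE-Glo luminescence after 30 min at room temperature.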
ELG1 genotoxic: induces genotoxicity in HEK293T cells with luciferase-tagged ELG1 | HEK293T ELG1-luciferase reporter, luminescence, 16 h | Potency, µM (series often up to 46 µM), for the others: top-dose activity change, positive = activation, actives largely listed as activators | 330,000 compounds, 1.3% hits; further: % of control where 0% means no effect; nearly all actives have a fitted effect of over 60% in size
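Quantitative HTS format in 1536-well plates. HEK293T ELG1-luciferase reporter cells receive test compound and are incubated 16 hr at 37 °C, 5% CO2; ONE-Glo added, 30 min room temperature, then luminescence read.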
FLuc modulator: inhibits or activates purified firefly luciferase, miR-21 counter-screen. purified FLuc, Km substrates, luminescence inhibition. 360,000 compounds, 6.9% hits. AID 588342. Potency, µM (top dose mostly 57.5 µM), inactives show top-dose activity change, negative = inhibition, most hits filed as inhibitors;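 further: plate controls were vehicle for no effect and reference inhibitor for full effect; nearly all actives have a fitted effect of over 55% in size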
Target sequence (P08659 whole entry, looked up): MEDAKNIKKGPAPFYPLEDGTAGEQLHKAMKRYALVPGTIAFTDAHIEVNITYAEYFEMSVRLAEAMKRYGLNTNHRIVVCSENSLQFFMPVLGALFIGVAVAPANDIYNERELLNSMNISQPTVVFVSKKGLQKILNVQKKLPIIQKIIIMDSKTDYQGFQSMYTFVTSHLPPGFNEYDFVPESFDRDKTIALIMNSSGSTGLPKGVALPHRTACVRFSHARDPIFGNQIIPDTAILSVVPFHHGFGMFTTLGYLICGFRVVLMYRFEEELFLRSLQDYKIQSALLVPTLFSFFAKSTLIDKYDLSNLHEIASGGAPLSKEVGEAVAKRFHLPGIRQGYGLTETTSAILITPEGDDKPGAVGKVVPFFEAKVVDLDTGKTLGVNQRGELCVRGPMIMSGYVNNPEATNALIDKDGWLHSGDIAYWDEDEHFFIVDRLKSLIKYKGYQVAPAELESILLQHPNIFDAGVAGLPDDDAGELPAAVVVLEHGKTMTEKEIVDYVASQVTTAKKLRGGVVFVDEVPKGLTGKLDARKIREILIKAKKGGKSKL
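Purified P. pyralis luciferase (10nM final) with 10uM D-luciferin and 10uM ATP (Km levels) in 50mM Tris acetate pH 7.5, 10mM Mg acetate, 0.01% Tween-20, 0.05% BSA; qHTS 6-point titration, ~60 µM downward; luminescence read.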
An asterisk follows results filed as active; ? = inconclusive; . = no result shown. Rows were chosen to be rich in hits. Some 9.3% of all compounds tested hit in one or more screens of this group. The call rests on the fitted dose curve; in most records, active means well fitted curve in the direction sought with a large enough effect; inconclusive means small, poorly fitted or top-dose-only effect, or another doubt; inactive means no such curve, though single readings can be large; an effect the other way counts as inactive or inconclusive. Potency means the concentration at half of the fitted maximal effect.

SMILES	NPC1 prom act	Rab9 promoter act	SMN2 splice enh	ELG1 DNA repair	ELG1 genotoxic	FLuc modulator
CC(=O)Nc1nc(-c2ccc3c(c2)CCN3S(C)(=O)=O)cs1	?	2.51µM*	10µM*	?	?	21.3µM*
COC(=O)c1cc2ccc(OC)cc2c2cc(OC)c(OC)cc12	.	.	.	13µM*	-5.8%	.
Cc1cc(C)c(S(=O)(=O)c2ccc(C(C)(C)C)cc2)c(Cl)n1	1.0%	6.2%	.	7.5%	-6.1%	3.3%
COc1ccc(S(=O)(=O)Nc2ccccc2C(=O)Nc2nc(-c3ccc(F)cc3)cs2)cc1OC	-5.1%	-5.9%	-63.5%	14.6µM*	-8.0%	?
CC(=O)Oc1ccccc1-c1nc(/C=C/c2ccccc2)no1	2.82µM*	?	.	?	9.2µM*	10.7µM*
CCOC(=O)c1sc2nc(C)cc(-c3ccccc3)c2c1N	-6.4%	-17.2%	-17.9%	-6.8%	1.7%	0.6%
Cc1ccc(NC(=O)CSc2nnc(NC(=O)C3CC3)s2)cc1	1.4%	4.2%	.	16.1%	?	-0.1%
COc1ccc(/C=C/C(=O)Nc2ccccc2C(F)(F)F)cc1OC	-4.9%	12.4%	.	12.5%	3.8%	3.5%
NS(=O)(=O)c1cccc(NC(=O)COC(=O)CCCc2c[nH]c3ccccc23)c1	-17.6%	-0.1%	-3.4%	-7.8%	-5.8%	?
O=C(O)COCC(=O)NCc1csc2ccccc12	2.4%	-0.6%	.	11.8%	-0.1%	5.4%
COc1cccc(NC(=O)COc2ccc(Br)c(C)c2)c1	-1.3%	10.6%	.	?	15.3%	19µM*
COc1ccc(NC(=O)Nc2ccccc2SC)cc1	?	?	12.6µM*	?	?	10.7µM*
CCc1ccc(NC(=O)N2CCCCCC2)cc1	2.24µM*	1.78µM*	.	?	20.6µM*	13.5µM*
CCN(CC(=O)NCc1ccc(Cl)cc1)C(=O)COc1cccc(C(F)(F)F)c1	-6.5%	2.7%	.	-11.4%	-0.7%	4.6%
O=C(CSCc1ccc(F)cc1)Nc1nc2c(s1)CCCC2	-4.7%	7.1%	-6.3%	10.9%	-0.8%	-11.9%
CC1N(C)c2cc(NC(=O)c3cccs3)c(P(=O)(Nc3ccc([N+](=O)[O-])cc3)N3CCOCC3)cc2C1(C)C (stereo unspecified)	-3.5%	2.0%	19.0%	18.3µM*	-9.3%	-1.5%
CC(=O)OCc1nc2ccccc2s1	14.0%	14.6%	-4.6%	?	?	5.36µM*
Cc1ccc(C(=O)COC(=O)C2CCC2)cc1	-0.4%	-2.8%	.	0.0%	2.1%	0.379µM*
COc1ccc(S(=O)(=O)Nc2cccc(-c3ccc(N4CCCCCC4)nn3)c2)c(OC)c1	?	?	.	?	?	8.49µM*
NC(=O)c1ccc(CSc2nc3ccccc3s2)cc1	?	2.82µM*	.	?	?	?
O=C(Nc1ccc(NC(=O)c2ccccc2O)cc1)Nc1ccc(F)cc1F	1.4%	-0.9%	.	6.8%	0.2%	-7.1%
COc1ccc(OCCN2C(=O)c3ccccc3C2=O)c([N+](=O)[O-])c1	28.1%	?	.	?	?	26.9µM*
CC(=O)Nc1ccc2c(c1)ncn2-c1ccc(C)cc1	1.12µM*	1.78µM*	8.91µM*	?	9.2µM*	5.36µM*
CCC(=O)Nc1ccc2nc(C3CC3)n(Cc3ccccc3)c(=O)c2c1	?	3.55µM*	?	?	8.2µM*	?
COc1ccc(NC(=O)c2sc3nc(N4CCCC4)c4c(c3c2N)CC(C)(C)OC4)cc1	-10.8%	-5.2%	.	5.8µM*	0.7%	-1.7%
SMILES	NPC1 prom act	Rab9 promoter act	SMN2 splice enh	ELG1 DNA repair	ELG1 genotoxic	FLuc modulator
COc1ccc(-c2nc3ccccc3n2OCC(=O)O)cc1	8.6%	19.0%	.	?	?	3.01µM*
Cc1nn(Cc2c(Cl)cccc2Cl)c(C)c1NC(=O)/C=C/c1cnn(C)c1C	-4.1%	3.3%	-20.9%	?	-1.1%	-1.3%
Cc1ccc(CSc2nc3ncccc3[nH]2)cc1	0.562µM*	0.794µM*	1.78µM*	?	23.5%	2.39µM*
Oc1ccc(/C=N/N2CCOCC2)c(O)c1O	-4.2%	6.1%	8.8%	-3.1%	-14.2%	?
CN(C)c1ccc(C(=O)Nc2cccc(-c3nc4cccnc4s3)c2)cc1	.	.	.	.	.	1.8%
CC(C)(C)C(=O)OCc1nc(-c2ccc(C(F)(F)F)cc2)cs1	-4.1%	-0.1%	.	-15.3%	3.8%	15.1µM*
COc1ccccc1Cn1nnc2c(=O)[nH]c(C3CCN(C(=O)c4ccc(C)cc4)CC3)nc21	-2.8%	-0.3%	-11.4%	23.1µM*	-2.1%	-0.4%
O=C(Nc1ccc(F)c(F)c1)C1CCN(S(=O)(=O)c2cccs2)CC1	1.4%	-0.6%	.	?	-2.3%	.
COc1ccc2nc(N=Nc3c(O)ccc4ccccc34)sc2c1	-0.5%	-29.2%	.	-16.9%	7.0%	-15.6%
COc1cccc(NC(=O)c2cccc(C(=O)Nc3cccc(OC)c3)c2)c1	10.2%	9.6%	.	24.9%	12.7%	-1.0%
Cc1ccccc1NC(=O)c1onc2c1CCCC2	4.47µM*	2.51µM*	?	?	?	6.01µM*
COc1cc(OC)cc(C(=O)NCC(=O)OCc2nc3ccccc3s2)c1	13.9%	?	.	?	?	9.53µM*
COc1ccc(CN(C)Cc2nc3scc(-c4ccccc4)c3c(=O)[nH]2)cc1OC	-1.6%	-2.3%	-25.5%	16.4µM*	-7.5%	3.2%
CCOc1ccc(-c2cccc(NS(=O)(=O)c3ccc([N+](=O)[O-])cc3)c2)nn1	3.1%	-1.5%	.	2.9%	-1.2%	5.1%
COc1ccc([C@H]2CC(=O)C=C(c3cccc4c3sc3ccccc34)C2)cc1OC	2.4%	-1.9%	.	8.2µM*	0.1%	5.5%
O=c1cc(Cl)[nH]c(=O)n1CCNc1ncc(C(F)(F)F)cc1Cl	?	3.16µM*	?	?	13.2%	13.5µM*
CCCCC(=O)OCc1cc(=O)n2nc(C3CC3)sc2n1	.	.	.	.	.	-8.1%
Cc1cc(C)c(C)c(S(=O)(=O)N[C@@H](C)C(=O)OCc2cc(=O)n3cc(Br)ccc3n2)c1C	-1.1%	-5.0%	9.2%	11.0%	-1.2%	11.3%
O=S(=O)(Nc1ccc(Cl)cn1)c1cccs1	-0.6%	-5.1%	.	-5.6%	-0.1%	-0.4%
Cc1ccc(C)c(NC(=O)CCS(=O)(=O)c2cccc3nsnc23)c1	.	.	2.4%	.	.	-5.0%
CCOc1ccc(-c2cc(C(=O)N/N=C/c3cccnc3)c3ccccc3n2)cc1	-9.1%	?	.	?	15.7%	0.379µM*

Assay outcomes: PubChem BioAssay, National Center for Advancing Translational Sciences (NCATS)
